Source: PubChem BioAssay (Tox21)
Results filed as inconclusive are left out. More than one record can exist for a structure, and the calls need not agree. Activity calls are given as the source filed them. Unless noted, calls follow the shape of the dose curve; as a rule, active = well fitted curve in the direction sought with a large enough effect in the repeat runs; inconclusive = weak or mixed curves; inactive = no such curve, though single readings can be large; an effect the other way counts as inactive or inconclusive.

Key:
[1] = target: Retinoic acid receptor RXR-alpha (Homo sapiens) (UniProt P19793); experiment: qHTS assay to identify small molecule agonists of the RXR signaling pathway (AID 1159527; calls by dose curve; also: nearly all actives have a fitted effect of over 35% in size; also: potency is read from the fitted curve at half-maximal effect)
Method in brief: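 Read-out: beta-lactamase FRET ratio (405 nm excitation, 460 and 530 nm emission) after 2 hr substrate loading at room temperature. Cells were RXR-alpha-UAS-bla HEK 293T treated with compounds for 16 hr in 2% charcoal-stripped FBS medium.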

[2] = qHTS assay to identify small molecule agonists of the RXR signaling pathway - cell viability counter screen (AID 1159529); also: nearly all actives have a fitted effect of over 50% in size; also: potency is read from the fitted curve at half-maximal effect
Method in brief: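 HEK 293T RXRa-bla cells, 2% CS-FBS; 5 h settle; cpd 16 h 37 C, 5% CO2; CellTiter-Glo 30 min RT, luminescence. Tetraoctyl ammonium bromide as positive control.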

[3] = qHTS assay to identify small molecule antagonists of the retinoid acid receptor (RAR) signaling pathway - cell viability counter screen (AID 1159551); also: nearly all actives have a fitted effect of over 35% in size
Method in brief: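 Retinol-stimulated (1 uM final) C3RL4 cells, compound 6 h, 37 C; readout CellTiter-Glo luminescence (ATP) after 30 min RT incubation.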

[4] = qHTS assay to identify small molecule antagonists of the retinoic acid receptor (RAR) signaling pathway (AID 1159552; also: nearly all actives have a fitted effect of over 50% in size)
Method in brief: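 Cells of the C3RL4 line were seeded, incubated overnight, then dosed with compounds in DMSO followed immediately by retinol (1 uM final). Six hours later luciferase detection reagent went in; signal was measured after 30 min at RT.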

[5] = qHTS assay to identify small molecule agonists of the retinoic acid receptor (RAR) signaling pathway (AID 1159553); conditions: C3RL4 RARE luciferase reporter, agonist, 6 h
Method in brief: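 Reporter readout comes from luciferase under RARE control in C3RL4 cells; compound exposure lasts 6 hr at 37 C in 5% CO2, and luminescence is recorded following a 30 min room-temperature incubation with reagent.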

[6] = qHTS assay to identify small molecule antagonists of the estrogen related receptor (ERR) signaling pathway - cell viability counter screen (AID 1224818);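 also: viability measured after 17.5 h of compound exposure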
Method in brief: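 After a 6 h pre-incubation, ERR cells were dosed by pin tool with compounds, positive/negative controls or DMSO alone. Following 17.5 h at 37 C and 30 min with CellTiter-Fluor, fluorescence was recorded.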

[7] = qHTS assay to identify small molecule antagonists of the estrogen related receptor signaling pathway with the pleiotropic PPARgamma coactivator (PGC) cell viability counter screen (AID 1224822;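 also: viability read after 17.5 h compound exposure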)
Method in brief: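 PGC/ERR cells were plated at 2,000 per well and allowed 6 h to settle before compound addition. Following 17.5 h at 37 C, CellTiter-Fluor reagent was added and fluorescence was read 30 min later.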

[8] = activation: at 73.3 µM (top of the series) unless noted
% is scaled to controls: 0 for no effect and ±100 for the full control effect.

Chain of Retinoic acid receptor RXR-alpha (Homo sapiens) (P19793 whole entry, looked up): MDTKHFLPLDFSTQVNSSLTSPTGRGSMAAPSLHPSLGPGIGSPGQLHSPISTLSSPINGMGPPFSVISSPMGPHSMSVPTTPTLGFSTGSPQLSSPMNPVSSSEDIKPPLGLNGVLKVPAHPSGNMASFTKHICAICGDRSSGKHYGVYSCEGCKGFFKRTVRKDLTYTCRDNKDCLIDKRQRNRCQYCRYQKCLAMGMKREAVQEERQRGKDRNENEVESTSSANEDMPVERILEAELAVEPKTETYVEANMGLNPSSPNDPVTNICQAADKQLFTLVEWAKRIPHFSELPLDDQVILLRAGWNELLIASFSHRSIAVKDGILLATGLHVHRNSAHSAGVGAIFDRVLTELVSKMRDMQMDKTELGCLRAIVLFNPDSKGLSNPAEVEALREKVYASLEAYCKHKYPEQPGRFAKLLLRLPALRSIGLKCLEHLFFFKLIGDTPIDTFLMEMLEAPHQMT

COP(=S)(OC)Oc1ccc([N+](=O)[O-])cc1
inactive: Potency [1] | Potency [2] | Potency [3] | Potency [4] | Potency [5, 8]

NC(=S)Nc1ccccc1
25 µM (active) and inactive: Potency [2]
inactive: Potency [1] | Potency [3] | Potency [4] | Potency [5, 8]

CCCCOCCOP(=O)(OCCOCCCC)OCCOCCCC
inactive: Potency [1] | Potency [2] | Potency [3] | Potency [4] | Potency [5, 8]

CCOP(=S)(OCC)O/N=C(\C#N)c1ccccc1
inactive: Potency [1] | Potency [2] | Potency [3] | Potency [4] | Potency [5, 8]

CCC(C)c1cc([N+](=O)[O-])cc([N+](=O)[O-])c1O (stereo not drawn)
inactive: Potency [1] | Potency [2] | Potency [3] | Potency [4] | Potency [5, 8]

Cc1ccccc1[N+](=O)[O-]
active: activation [5, 8] 0.464% [at 94.8 µM]
inactive: Potency [1] | Potency [2] | Potency [3] | Potency [4] | activation ([5]; at 73.3 µM (top of the series)) 1.75%

S=C1NCCN1
inactive: Potency [1] | Potency [2] | Potency [3] | Potency [4] | Potency [5, 8]

Oc1cc(Cl)ccc1Cl
inactive: Potency [1] | Potency [2] | Potency [3] | Potency [4] | Potency [5, 8]

CCCCCCOC(=O)c1ccccc1C(=O)OCCCCCC
inactive: Potency [1] | Potency [2] | Potency [3] | Potency [4] | Potency [5, 8]

Nc1cccnc1
inactive: Potency [1] | Potency [2] | Potency [3] | Potency [4] | Potency [5, 8]

CCCCCCCCOC(=O)c1ccccc1C(=O)OCCCCCCCC
inactive: Potency [1] | Potency [2] | Potency [3] | Potency [4] | Potency [5, 8]

C=C(C)C(=O)OCC1CO1 (stereo not drawn)
inactive: Potency [1] | Potency [2] | Potency [3] | Potency [4] | Potency [5, 8]

Brc1ccc(Oc2cc(Br)c(Br)cc2Br)c(Br)c1
inactive: Potency [1] | Potency [3] | Potency [4] | Potency [5, 8]
active: Potency [2] 17.4 µM

O=P(O)(O)CCCl
inactive: Potency [1] | Potency [2] | Potency [3] | Potency [4] | Potency [5, 8]

CCCCCCCCCCCOC(=O)c1ccccc1C(=O)OCCCCCCCCCCC
inactive: Potency [1] | Potency [2] | Potency [3] | Potency [4] | Potency [5, 8]

CC1(C)C(C=C(Cl)Cl)C1C(=O)OC(C#N)c1cccc(Oc2ccccc2)c1 (stereo not drawn)
inactive: Potency [1] | Potency [2] | Potency [3] | Potency [4] | Potency [5, 8]

O=[N+]([O-])c1cccc2ccccc12
inactive: Potency [1] | Potency [2] | Potency [3] | Potency [4] | Potency [5, 8]

O=[N+]([O-])c1c(Cl)c(Cl)c(Cl)c(Cl)c1Cl
6.89 µM (active) and inactive: Potency [1]
inactive: Potency [2] | Potency [3] | Potency [4] | Potency [5, 8]

O=C(O)CC[N+](=O)[O-]
inactive: Potency [1] | Potency [2] | Potency [3] | Potency [4] | Potency [5, 8] | outcome [6] | Potency [7]

NCc1cccnc1
inactive: Potency [1] | Potency [2] | Potency [3] | Potency [4] | Potency [5, 8]

CCCCC(CC)COC(=O)Cl (stereo not drawn)
inactive: Potency [1] | Potency [2] | Potency [3] | Potency [4] | Potency [5, 8]

Nn1cnnc1
inactive: Potency [1] | Potency [2] | Potency [3] | Potency [4] | Potency [5, 8]

C=CCc1ccc2c(c1)OCO2
inactive: Potency [1] | Potency [2] | Potency [3] | Potency [4] | Potency [5, 8]

CC(C)NC(C)C
inactive: Potency [1] | Potency [2] | Potency [3] | Potency [4] | Potency [5, 8]

CC(C)C(=O)OCC(C)(C)C(OC(=O)C(C)C)C(C)C (stereo not drawn)
inactive: Potency [1] | Potency [2] | Potency [3] | Potency [4] | Potency [5, 8]

O=Cc1ccco1
inactive: Potency [1] | Potency [2] | Potency [3] | Potency [4] | Potency [5, 8]
